# The sample as a whole holds a higher share of hits than the screen did.
# IDE exosite inh: exo-site inhibitors of human insulin-degrading enzyme | AID 1259349 | z-score at 20 µM | actives 6.3% (n = 17,000) | purified IDE, FL-6b probe fluorescence polarization; active compounds read low;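 active = z-score of -3 or lower, meaning strong loss of probe binding signal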;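 note: His-tagged human IDE residues 42-1019 made in E. coli with 30 nM FL-6b probe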
# Starred values were filed as active, the others as inactive; ! = repeats disagree.
SMILES,IDE exosite inh
C/C=C/c1ccc([C@H]2[C@H]3CN(C(=O)c4cnccn4)CC(=O)N3[C@H]2CO)cc1,3
Cc1cccc(-c2ccc([C@@H]3[C@H](CO)N4CCCCN(CCC(F)(F)F)C[C@@H]34)cc2)c1,-2.7
Cc1ccccc1-c1ccc([C@H]2[C@H]3CN(C(=O)Cc4ccccn4)CC(=O)N3[C@H]2CO)cc1,-8.9*
O=C(c1ccccc1)N1CC(=O)N2[C@H](CO)[C@H](c3ccc(C#CC4CC4)cc3)[C@@H]2C1,1.3
CCCNC(=O)N1CC(=O)N2[C@@H](CO)[C@H](c3ccc(C#Cc4cccc(OC)c4)cc3)[C@@H]2C1,-2.8
Cc1ccccc1-c1ccc(C2[C@H]3CNC[C@@H]2N3C(=O)Nc2ccc(F)cc2)cc1 (stereo partly specified),-0.67
N#C[C@@H]1[C@H](c2ccc(-c3cccc(F)c3)cc2)[C@H](CO)N1C(=O)CN1CCOCC1,-0.67
CN1C[C@H]2[C@@H](c3ccccc31)[C@H](CO)N2Cc1ccccc1Cl,-0.56
COc1cccc(-c2ccc([C@@H]3[C@@H](CO)N4C(=O)CN(C(=O)c5ccncc5)C[C@@H]34)cc2)c1,-2.8
CN(C)CC(=O)N1[C@H](C#N)[C@H](c2ccc(-c3ccccc3F)cc2)[C@@H]1CO,-1.6
CCC(=O)N(C)C[C@@H]1[C@@H](c2ccc(C3=CCCCC3)cc2)[C@H](CO)N1C(C)=O,3.6
CN(C)CC(=O)N1CCCCN2[C@H](C1)[C@H](c1ccc(/C=C/c3ccccc3)cc1)[C@@H]2CO,-7.3*
CCS(=O)(=O)Nc1ccc2c(c1)C(=O)N(C)[C@@H]1CC[C@@H](CC(=O)NCc3ccc(OC)cc3)O[C@@H]1CO2,-2.5
O=C(C1CC1)N1CC(=O)N2[C@H](C1)[C@H](c1ccc(-c3cccnc3)cc1)[C@@H]2CO,0.95
O=S(=O)(c1ccccc1F)N1CCCCN2[C@H](CO)[C@@H](c3ccc(-c4cccnc4)cc3)[C@@H]2C1,-7.7*
C[C@@H]1CCCCO[C@H](CN(C)S(=O)(=O)c2ccc(F)cc2)[C@@H](C)CN([C@H](C)CO)C(=O)c2cc(NC(=O)CCCCCC(=O)Nc3ccccc3N)ccc2O1,-0.11
CN1CCCCN2[C@@H](CO)[C@H](c3ccc(-c4cccnc4)cc3)[C@@H]2C1,-1.9
COCC(=O)N1CC(=O)N2[C@H](CO)[C@H](c3ccc(C#Cc4cccc(OC)c4)cc3)[C@@H]2C1,-2.3
CCCC#Cc1ccc([C@@H]2[C@H]3CN(C(=O)c4ccc(F)cc4)CC(=O)N3[C@H]2CO)cc1,0.96
OC[C@@H]1[C@@H](c2ccccc2)[C@@H](CNCC2CCC2)N1CC1CC1,3.4
OC[C@H]1[C@@H](c2ccc(-c3ccccc3F)cc2)[C@H]2CN(Cc3ccncc3)CCCCN21,-2.3
O=C(CC(F)(F)F)N1C[C@H]2[C@@H](c3ccccc31)[C@H](CO)N2CC1CCOCC1,2
COc1ccccc1-c1ccc([C@@H]2[C@@H](C#N)N(C(=O)C3CC3)[C@@H]2CO)cc1,-17*
COc1ccccc1-c1ccc([C@H]2[C@@H](C#N)N(C(=O)C3CC3)[C@@H]2CO)cc1,-3.2*
COc1ccc(C#Cc2ccc([C@@H]3[C@H]4CN(C(=O)C5CCOCC5)CC(=O)N4[C@H]3CO)cc2)cc1,3.4
SMILES,IDE exosite inh
OC[C@H]1[C@H](c2ccc(-c3ccccc3)cc2)[C@H]2CN(CCC(F)(F)F)CCCCN21,0.51
Cc1cccc(-c2ccc(C3[C@@H]4CN(C(=O)Nc5ccc(F)cc5)C[C@H]3N4)cc2)c1 (stereo partly specified),-0.36
Cc1ccc(-c2ccc([C@H]3[C@H](CO)N4C(=O)CN(C(=O)CN5CCOCC5)C[C@@H]34)cc2)cc1,0.8
COc1cccc(C#Cc2ccc([C@@H]3[C@H](C#N)N(C(=O)C4CCC4)[C@H]3CO)cc2)c1,4.2
COc1ccccc1NC(=O)N1CC(=O)N2[C@H](CO)[C@@H](c3ccc(C#CCC(C)C)cc3)[C@H]2C1,0.81
C/C=C/c1ccc([C@@H]2[C@@H](CO)N(C(C)=O)[C@H]2CN(CC(C)C)C(C)=O)cc1,1.3
Cc1cccc(-c2ccc([C@@H]3[C@H]4CN(C(=O)CN5CCOCC5)CC(=O)N4[C@H]3CO)cc2)c1,-15*
COc1ccc2c3c(n(C)c2c1)[C@@H](CO)N(C(C)=O)CC31CCN(C(=O)Nc2ccccc2F)CC1,0.028
CC(C)CC#Cc1ccc([C@@H]2[C@@H](CO)N3C(=O)CN(C(=O)c4cnccn4)C[C@H]23)cc1,2.4
COc1cccc(C(=O)Nc2ccc3c(c2)C(=O)N(C)[C@@H]2CC[C@H](CC(=O)N[C@@H](C)c4ccccc4)O[C@H]2CO3)c1,0.24
OC[C@@H]1[C@@H](c2ccc(Br)cc2)[C@H]2CN(Cc3ccccn3)CCCCN12,-0.4

# Screening data deposited in PubChem BioAssay by Broad Institute.
